Calls of active or inactive are those of the source. Calls follow the shape of the full dose curve.

Chain of Thyroid hormone receptor beta (Homo sapiens) (P10828 whole entry, looked up, the tested form may be a part): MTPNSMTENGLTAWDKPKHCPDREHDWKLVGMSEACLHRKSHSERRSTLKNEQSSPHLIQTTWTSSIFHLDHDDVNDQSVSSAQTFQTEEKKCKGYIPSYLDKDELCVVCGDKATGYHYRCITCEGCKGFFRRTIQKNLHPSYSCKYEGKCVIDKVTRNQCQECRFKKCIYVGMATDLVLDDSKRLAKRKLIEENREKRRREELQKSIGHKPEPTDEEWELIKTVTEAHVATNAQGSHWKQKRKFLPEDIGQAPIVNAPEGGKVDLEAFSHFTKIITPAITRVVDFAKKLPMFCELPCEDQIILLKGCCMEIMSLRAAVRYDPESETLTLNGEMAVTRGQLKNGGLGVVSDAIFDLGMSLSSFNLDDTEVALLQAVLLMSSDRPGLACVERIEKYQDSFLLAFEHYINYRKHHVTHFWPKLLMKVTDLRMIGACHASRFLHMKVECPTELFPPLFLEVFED

For this test, the target named is Thyroid hormone receptor beta (Homo sapiens) (UniProt P10828). Briefly: Secondary Confirmation Assay for Inhibitors of the Interaction of Thyroid Hormone Receptor and Steroid Receptor Coregulator 2, Texas Red Fluoroprobe. As to conditions: TRb LBD / Texas Red SRC2 peptide fluorescence polarization. From the text:
NIH Molecular Libraries Probe Production Network [MLPCN] NIH Chemical Genomics Center [NCGC] MLPCN Grant: DK058080 Assay Provider: R. Kip Guy, St. Jude Children's Research Hospital NCGC Assay Overview: Thyroid receptor (TR) regulates many homeostatic processes including basal metabolism, cardiovascular function, body weight, and lipid trafficking. TR modulators are potential therapeutics for obesity and hyperlipidemias but current thyroid analogs have undesirable side effects, particularly cardiac stimulation. To identify inhibitors that specifically prevent the interaction of TR with the steroid receptor coregulator 2 (SRC2), a fluorescence polarization assay was screened (Arnold et al., 2006). This assay detects the interaction of the ligand-binding domain of human TRb with a Texas Red labeled SRC2 peptide, corresponding to a 20 amino acid region of the nuclear receptor interaction domain. Small molecule inhibitors that block the interaction of TR and SRC2 are detected by a decrease in fluorescence polarization.
NCGC Assay Protocol Summary: Twenty uL/well 0.6 uM TRb and 20 nM Texas Red labeled SRC2-2 in protein buffer (20mM Tris hydrochloride, pH 7.4, 100mM NaCl, 10% glycerol, 1mM EDTA, 0.01% NP-40, 1mM DTT, 1uM T3 and 4% DMSO) was dispensed into black solid 384-well plates (Costar 3710) using a Biomek FX (Beckman Coulter) liquid handling system. Following transfer of 260 nL compound (ranging from 7 nM to 130 uM), the plates were incubated 3 hr at ambient temperature. The plates were read by an Envision (Perkin Elmer) to detect fluorescence polarization of SRC2 Texas Red (555 nm excitation and 632 nm emission). Arnold, L. A.; Estebanez-Perpina, E.; Togashi, M.; Shelat, A.; Ocasio, C. A.; McReynolds, A. C.; Nguyen, P.; Baxter, J. D.; Fletterick, R. J.; Webb, P.; Guy, R. K. A high-throughput screening method to identify small molecule inhibitors of thyroid hormone receptor coactivator binding. Sci STKE 2006, p 13.
As for `CS(=O)(=O)c1ccc(C(=O)OCC(=O)N2CCN(CCC3CCCCC3)CC2)cc1[N+](=O)[O-]`, the Potency is 7.6 µM (active).

With `CS(=O)(=O)c1ccc(C(=O)OCC(=O)N2CC(=O)Nc3ccccc32)cc1[N+](=O)[O-]`, the Potency was 3.8 µM (active).

As for `CS(=O)(=O)c1ccc(C(=O)OCC(=O)Nc2ccc(OC(F)(F)F)cc2)cc1[N+](=O)[O-]`, the result was inactive.

With `O=C(COC(=O)c1ccc2ncsc2c1)NC(=O)C1CCCCC1`, the call was inactive.

For `CS(=O)(=O)c1ccc(C(=O)OCC(=O)N2CCN(Cc3ccccc3)CC2)cc1[N+](=O)[O-]`, the Potency is 15.3 µM (active).

Regarding `Cc1ccc(F)cc1NC(=O)COC(=O)c1ccc(S(C)(=O)=O)c([N+](=O)[O-])c1`, the compound was called inactive.

Turning to `CS(=O)(=O)c1ccc(C(=O)OCC(=O)N2CCc3ccccc32)cc1[N+](=O)[O-]`, the Potency was 51.8 µM (active).

Take `CS(=O)(=O)c1ccc(C(=O)OCC(=O)NCC2CCCO2)cc1[N+](=O)[O-]` (stereo not given): the compound was called inactive.

For the compound `CC(=O)c1cccc(NC(=O)COC(=O)c2ccc(S(C)(=O)=O)c([N+](=O)[O-])c2)c1`, the call was inactive.

Regarding `C#CCNC(=O)COC(=O)c1ccc(S(C)(=O)=O)c([N+](=O)[O-])c1`, the outcome was inactive.

Consider `CCN(CC)C(=O)COC(=O)c1ccc(S(C)(=O)=O)c([N+](=O)[O-])c1`, for which the Potency is 41.3 µM (active).

`CS(=O)(=O)c1ncc(C(=O)OCC(=O)NC2C3CC4CC(C3)CC2C4)cn1` (stereo not given): the Potency is 3.2 µM (active).

In the case of `CCC(OC(=O)c1ccc(S(C)(=O)=O)c([N+](=O)[O-])c1)C(=O)NC1C2CC3CC(C2)CC1C3` (stereo not given), the Potency is 1.1 µM (active).

Regarding `C#CC1(NC(=O)COC(=O)c2ccc(S(C)(=O)=O)c([N+](=O)[O-])c2)CCCCC1`, the Potency was 9.2 µM (active).

On to `Cc1nc(-c2ccc(S(C)(=O)=O)c([N+](=O)[O-])c2)sc1C(=O)NC1C2CC3CC(C2)CC1C3` (stereo not given), for which the Potency is 4 µM (active).

In the case of `CS(=O)(=O)c1ccc(C(=O)OCC(=O)NC(=O)NC2CCCCC2)cc1[N+](=O)[O-]`, the Potency was 19.1 µM (active).

Take `CS(=O)(=O)c1ccc(C(=O)OCC(=O)NC2C3CC4CC(C3)CC2C4)cc1[N+](=O)[O-]` (stereo not given): the Potency is 1.6 µM (active).

On to `CS(=O)(=O)c1ccc(C(=O)OC(C(=O)NC2C3CC4CC(C3)CC2C4)c2ccccc2)cc1[N+](=O)[O-]` (stereo not given), for which the Potency is 3.9 µM (active).

Regarding `CC(C)CN1CCN(C(=O)COC(=O)c2ccc(S(C)(=O)=O)c([N+](=O)[O-])c2)CC1`, the Potency is 42.4 µM (active).

As to `CC1CCCCN1C(=O)COC(=O)c1ccc(S(C)(=O)=O)c([N+](=O)[O-])c1` (stereo not given), the Potency was 11.5 µM (active).

Regarding `C[S+](=O)([O-])c1ccc(C(=O)OCC(=O)N2CCN([S+](C)(=O)[O-])CC2)cc1[N+](=O)[O-]`, the compound was called inactive.

As to `CS(=O)(=O)c1ccc(C(=O)OCC(=O)N2CCN(C3CCCCC3)CC2)cc1[N+](=O)[O-]`, the Potency was 16.1 µM (active).

Regarding `CS(=O)(=O)c1ccc(-c2nc(C(=O)NC3C4CC5CC(C4)CC3C5)cs2)cc1[N+](=O)[O-]` (stereo not given), the Potency was 10.1 µM (active).

As for `O=C(COC(=O)c1ccc(C(F)(F)F)cc1)NC(=O)C1CCCCC1`, the result was inactive.

For the compound `Cc1ccc(-c2csc(-c3ccc(S(C)(=O)=O)c([N+](=O)[O-])c3)n2)cc1`, the Potency is 36.8 µM (active).

With `N#Cc1ncc(C(=O)OCC(=O)NC2C3CC4CC(C3)CC2C4)cn1` (stereo not given), the call was inactive.

`O=C(COC(=O)c1cccc([N+](=O)[O-])c1)NC1C2CC3CC(C2)CC1C3` (stereo not given): the compound was called inactive.

Turning to `CC1(C)C2CCC1(C)C(NC(=O)COC(=O)c1ccc(S(C)(=O)=O)c([N+](=O)[O-])c1)C2` (stereo not given), the Potency was 4.3 µM (active).

Consider `CC(=O)Nc1cccc(C(=O)OCC(=O)NC(=O)C2CCCCC2)c1`, for which the result was inactive.

Regarding `C[S+](=O)([O-])c1ccc(C(=O)OCC(=O)NC2C3CC4CC(C3)CC2C4)cc1` (stereo not given), the compound was classed as inactive.

For the compound `CC(=O)c1cccc(NC(=O)C(C)OC(=O)c2ccc(S(C)(=O)=O)c([N+](=O)[O-])c2)c1` (stereo not given), the Potency was 50.9 µM (active).

For `CC1CCN(C(=O)COC(=O)c2ccc(S(C)(=O)=O)c([N+](=O)[O-])c2)CC1`, the Potency was 9.8 µM (active).

Turning to `CS(=O)(=O)c1ccc(C(=O)OCC(=O)N2CCOCC2)cc1[N+](=O)[O-]`, the result was inactive.

As to `CS(=O)(=O)c1ccc(C(=O)OCC(=O)N2CCC(c3ccccc3)CC2)cc1[N+](=O)[O-]`, the Potency was 6.2 µM (active).

Regarding `Cn1cccc1C(=O)NC(=O)COC(=O)c1ccc(S(C)(=O)=O)c([N+](=O)[O-])c1`, the Potency was 38.4 µM (active).

Consider `O=C(COC(=O)c1ccc(F)c([N+](=O)[O-])c1)NC1C2CC3CC(C2)CC1C3` (stereo not given), for which the Potency was 14.3 µM (active).

Turning to `CCc1nc(-c2ccc(S(C)(=O)=O)c([N+](=O)[O-])c2)sc1C(=O)NC1C2CC3CC(C2)CC1C3` (stereo not given), the Potency was 3 µM (active).

`CN1CCN(C(=O)COC(=O)c2ccc(S(C)(=O)=O)c([N+](=O)[O-])c2)CC1`: the outcome was inactive.

For `CC(=O)N1CCN(C(=O)COC(=O)c2ccc([S+](C)(=O)[O-])c([N+](=O)[O-])c2)CC1`, the outcome was inactive.

As to `O=C(COC(=O)c1cc([N+](=O)[O-])ccc1F)NC1C2CC3CC(C2)CC1C3` (stereo not given), the result was inactive.

These data come from PubChem BioAssay AID2490 (National Center for Advancing Translational Sciences (NCATS), 2010).
